Drawing on PubChem BioAssay (Tox21), this text covers max response and Potency for 40 molecules.

Molecules are shown by their SMILES. Inconclusive results are not listed. The source made the active and inactive calls. Calls come from the whole dose curve; as a rule, active = well fitted cell-killing curve with a large enough effect in the repeat runs; inconclusive = weak or mixed curves, or effect the other way; inactive = flat fitted curve, though single readings scatter.
% is set by controls: 0 for no effect and ±100 for the full control effect; potency is the fitted concentration of half-maximal effect.

The experiment in a line: qHTS RealTime-Glo MT Cell Viability Assay in HEK293 cells - 40 hour (AID 1224874). Note: nearly all actives have a fitted effect of over 50% in size. To be noted: RealTime-Glo luminescence; max response: stronger effect = lower value. From the text: U.S. Tox21 Program National Center for Advancing Translational Sciences [NCATS] NIH Chemical Genomics Center [NCGC] U.S. Environmental Protection Agency [EPA] National Institutes of Environmental Health Sciences [NIEHS] National Toxicology Program [NTP] U.S. Food and Drug Administration [FDA] Tox21 Assay Overview: Measure of cell viability is critical in the cell-base assay. Analysis of cell viability is necessary for the characterization of cell responses to cytotoxic drugs and environmental stress. A RealTime-Glo MT Cell Viability Assay to monitor cell viability in real time of continues cell culture during 40 hours of compound treatment was used to screen Tox21 10K library compounds in Hek293 cells. The RealTime-Glo MT Cell Viability Assay is a nonlytic, homogeneous, bioluminescent method to measure cell viability in real time using a simple, plate-based method. The assay involves adding NanoLuc luciferase and a cell-permeant prosubstrate to cells in culture. Viable cells reduce the proprietary prosubstrate to generate a substrate for NanoLuc luciferase. This substrate diffuses from cells into the surrounding culture medium, where it is rapidly used by the NanoLuc Enzyme to produce a luminescent signal. The signal correlates with the number of viable cells, making the assay well suited for cytotoxicity studies.
Tox21 Assay Protocol Summary: The mixture of Hek293 cell suspension and reagents were dispensed at 600cells/6 ul/well in 1536-well tissue culture treated black solid bottom plates using a Multidrop dispenser. After the assay plates were incubated at a 37 C/5% CO2 incubator for 5 hours, 23 nL of compounds dissolved in DMSO, positive and negative controls was transferred to the assay plate by a pintool work station. The plates were incubated at 37 C for 40 hours. The luminescence intensity were measured at 0h, 8h, 16h, 24h, 32h and 40h time points using ViewLux plate reader during compound treatment.
In general terms: Quantitative high-throughput screening tests each substance at several concentrations.
As to `COc1cc(C[C@@H](C)N)c(OC)cc1C`, the max response is -9.2% (inactive).

Turning to `CCCCOP(=O)(O)OCCCC`, the max response was 0.827% (inactive).

Take `CS(=O)(=O)c1cc(C(F)(F)F)ccc1C(=O)c1cnoc1C1CC1`: the max response is -3.5% (inactive).

Consider `N#CC(O)c1ccccc1` (stereo not given), for which the max response was 19.9% (inactive).

As to `COc1cccc2c1cc([N+](=O)[O-])c1c(C(=O)O)cc3c(c12)OCO3`, the Potency was 2.19 µM (active).

For `Cc1ncsc1CCCl`, the max response was 3.38% (inactive).

Turning to `OCCBr`, the max response was 13.1% (inactive).

As for `O=C(O)c1ccc2[nH]cc(CCCCN3CC=C(c4ccccc4)CC3)c2c1`, the max response was -1.51% (inactive).

As for `CC(C=O)Cc1ccc2c(c1)OCO2` (stereo not given), the max response is 0.337% (inactive).

Consider `Cc1coc2c1CCC(C)C2` (stereo not given), for which the max response was 15.4% (inactive).

As for `O=C1OC(CCN2CCCCC2)OC1(c1ccccc1)c1ccccc1` (stereo not given), the max response was 5.83% (inactive).

As to `CCOC(=O)/C=C(C)/C=C/C[C@@H](C)CCCC(C)C`, the max response is 8.55% (inactive).

On to `CCC(=O)c1ccccc1`, for which the max response was 5.66% (inactive).

Turning to `ClC(Br)Br`, the max response was 9.83% (inactive).

For the molecule `ClCC(Cl)Cl`, the max response is -2.64% (inactive).

Turning to `COc1cc(OC)nc(Sc2cccc(Cl)c2C(=O)O)n1`, the max response was 16.2% (inactive).

On to `CCC(C)n1c(=O)[nH]c(C)c(Br)c1=O` (stereo not given), for which the max response is 0.435% (inactive).

On to `COP(=S)(OC)Oc1ccc(S(N)(=O)=O)cc1`, for which the max response is -1.36% (inactive).

As for `COc1cccc(C(=O)NN(C(=O)c2cc(C)cc(C)c2)C(C)(C)C)c1C`, the max response is -10% (inactive).

As to `N#CCCC#N`, the max response was 17.5% (inactive).

`COc1cc(OC)nc(NC(=O)NS(=O)(=O)c2ncccc2C(=O)N(C)C)n1`: the max response is 7.6% (inactive).

`BrCCCCCCBr`: the max response was 2.7% (inactive).

In the case of `CCOP(=S)(OCC)SCSc1ccc(Cl)cc1`, the max response is -2.07% (inactive).

Consider `CC(C)[N+](=O)[O-]`, for which the max response is 0.0306% (inactive).

For `O=[N+]([O-])c1cccc(O)c1`, the max response is 4.13% (inactive).

Turning to `CCCCC(=O)Cl`, the max response was 5.77% (inactive).

In the case of `CN(C)CCc1ccc(O)cc1`, the max response was 11.4% (inactive).

Consider `CNC(=O)Oc1ccc(N(C)C)c(C)c1`, for which the max response is -14.9% (inactive).

Turning to `CC(C)(C)OC(=O)c1ncn2c1[C@@H]1CCCN1C(=O)c1c(Br)cccc1-2`, the max response is -21.6% (inactive).

Regarding `CCCCOC(=O)c1ccccc1C(=O)O`, the max response is 1.78% (inactive).

Regarding `CN(N=O)C(N)=O`, the max response is 10.1% (inactive).

With `OC(Cn1cncn1)(c1ccc(F)cc1)c1ccccc1F` (stereo not given), the max response is -0.588% (inactive).

In the case of `CCCSC(=O)N(CCC)CCC`, the max response was 7.77% (inactive).

Turning to `CCNc1nc(NC(C)C)nc(OC)n1`, the max response is -7.59% (inactive).

As to `O=S(=O)(O)C(F)(F)C(F)(F)C(F)(F)C(F)(F)C(F)(F)C(F)(F)F`, the max response is 2.43% (inactive).

Take `CC(C)NCC(O)c1ccc(N)c(C#N)c1` (stereo not given): the max response is 2.86% (inactive).

Take `Fc1ccc(C2(Cn3cncn3)OC2c2ccccc2Cl)cc1` (stereo not given): the Potency was 27.5 µM (active).

Regarding `CCOP(=S)(OCC)SCSP(=S)(OCC)OCC`, the max response was 7.42% (inactive).

`C[C@@H]1CN(C2CCC(C#N)(c3ccc(F)cc3)CC2)CC[C@]1(C(=O)O)c1ccccc1` (stereo not given in full): the max response was 2.36% (inactive).

Turning to `O=C1OC(=O)C2C1C1(Cl)C(Cl)=C(Cl)C2(Cl)C1(Cl)Cl` (stereo not given), the max response is -0.525% (inactive).
